For five compounds, outcome and AC50 results are on record in PubChem BioAssay AID2284350 (EPA ToxCast).

The term AC50 denotes the midpoint of the concentration-response curve, whichever way the signal moves.

Inconclusive results are not listed. Active and inactive are the calls of the source. How the source made its calls: active means hit-call score of the fitted dose curve at least 0.9, where 1 is the maximum; inconclusive means response in the unintended direction; inactive means score below 0.9.

The test system of the assay is zebrafish Peroxisome Proliferator-activated Receptor alpha (PPARa), gene 563298. The experiment in a line: ATG_zfPPARa_EcoTox2: Attagene TRANS-FACTORIAL EcoTox-2 HepG2 Assay for zebrafish Peroxisome Proliferator-activated Receptor alpha (PPARa). How it is done: ATG_EcoTox2 is a cell-based, multiplexed assay created by modifying the existing Attagene TRANS-FACTORIAL system to include a panel of nuclear receptors from some or all the following species: human (Homo sapiens), african clawed frog (Xenopus laevis), rainbow trout (Oncorhynchus mykiss), japanese medaka (Oryzias latipes), and zebrafish (Danio rerio). The ECOTOX2-FACTORIAL format uses HepG2, a human liver cell line, with measurements taken at 24 hours after chemical dosing in a 24-well plate. ATG_zfPPARa_EcoTox2 is one of 29 assay components calculated in the ATG_EcoTox2 assay. It is designed to make measurements of mRNA induction, a form of inducible reporter, as detected with fluorescence intensity signals by Reverse transcription polymerase chain reaction (RT-PCR) and Capillary electrophoresis technology.The assay endpoint ATG_zfPPARa_EcoTox2 was analyzed in the positive analysis fitting direction relative to DMSO as the negative control and baseline of activity. Using a type of inducible reporter, measures of mRNA for gain-of-signal activity can be used to understand the reporter gene at the transcription factor-level as they relate to the gene PPARa. Furthermore, this assay endpoint can be referred to as a primary readout, because this assay has produced multiple assay endpoints where this one serves a reporter gene function. To generalize the intended target to other relatable targets, this assay endpoint is annotated to the nuclear receptor intended target family, where the subfamily is non-steroidal.
Human liver HepG2 cells are transiently transfected with multiple reporter transcription units (MRTUs) in 6-well plates using FuGene 6 reagent (Roche; 3 ml FuGene/1 mg DNA). The MRTU constructs are regulated by a cis-regulating element (promoter). Each RTU expresses a GAL4-UAS that regulates the transcription of a nearby target reporter gene sequence. A major difference between the CIS and TRANS system is that in CIS activities of endogenous TFs are measured, whereas the TRANS assay evaluates changes in activities of exogenous, chimeric NR-Gal4 proteins. […] At the end of 24 hour incubation, total RNA was isolated using TriZol reagent (Invitrogen). The isolated RNA is then reverse-transcribed using oligo(dT) primer and Mo-MLV reverse transcriptase (Invitrogen) with DNAse I (Ambion) treatment for 30 min. The one-tenth of the produced cDNA was amplified by PCR using Taq DNA polymerase (Invitrogen) and two reporter sequence-specific primers. The PCR products were fluorescently labeled by primer extension with 6-arboxyfluorescein (6-FAM) 5'-labeled reporter sequence-specific primer (2 min at 95 C, 20 s at 68 C and 10 min at 72 C) and these products were digested with 5U of HpaI (New England Biolabs) for 2h at 37 C. The fragments were purified using Qiaquick PCR columns (Qiagen), analyzed on an ABI 3130xL genetic analyzer (Applied Biosystems) with peak positions identified by using a set of X-rhodamine (ROX)-labeled MapMarker1000 molecular weight standards (BioVentures). The raw capillary electrophoresis data was processed using Attagraph software (Attagene).
Consider `CCCCOCN(C(=O)CCl)c1c(CC)cccc1CC`, for which the result was inactive.

`O=P(Oc1ccccc1)(Oc1ccccc1)Oc1ccccc1`: the compound was classed as inactive.

Regarding `O=C(O)C(F)(F)C(F)(F)C(F)(F)C(F)(F)C(F)(F)C(F)(F)C(F)(F)F`, the AC50 is 52.7 µM (active).

On to `[Cl][Sn]([c]1ccccc1)([c]1ccccc1)[c]1ccccc1`, for which the compound was called inactive.

With `O=S(=O)(O)C(F)(F)C(F)(F)C(F)(F)C(F)(F)C(F)(F)C(F)(F)F`, the call was inactive.
